Measurements published in PubChem BioAssay (NCATS).
Inconclusive results are not listed. Where a call stands in place of a potency, no number is given. Activity calls are given as the source filed them. Unless noted, calls follow the shape of the full dose curve.

Legend:
[1] = qHTS for Inhibitors of the Functional Ribonucleoprotein Complex (vRNP) of Lassa (LASV) Arenavirus: LASV Primary Screen - GLuc reporter signal (AID 1347082; calls by dose curve; tested in HEK293 reporter line; also: series mostly up to about 57 µM; nearly all actives have a fitted effect of over 60% in size)
[2] = qHTS for Inhibitors of the Functional Ribonucleoprotein Complex (vRNP) of Lassa (LASV) Arenavirus: Viability assay - alamar blue signal for LASV Primary Screen (AID 1347083; calls by dose curve; tested in HEK293 reporter line; also: nearly all actives have a fitted effect of over 80% in size; also: potency is read from the fitted curve at half-maximal effect)
[3] = qHTS for Inhibitors of the Functional Ribonucleoprotein Complex (vRNP) of Lymphocytic Choriomeningitis Arenaviruses (LCMV): Viability assay - alamar blue signal for LCMV Primary Screen (AID 1347085; calls by dose curve; tested in HEK293 reporter line; also: nearly all actives have a fitted effect of over 80% in size; also: potency is read from the fitted curve at half-maximal effect)
[4] = molecular target: Nucleoprotein (Lymphocytic choriomeningitis virus (strain Armstrong)) (UniProt P09992); assay: qHTS for Inhibitors of the Functional Ribonucleoprotein Complex (vRNP) of Lymphocytic Choriomeningitis Arenaviruses (LCMV): LCMV Primary Screen - GLuc reporter signal (AID 1347086); also: nearly all actives have a fitted effect of over 70% in size; also: potency is read from the fitted curve at half-maximal effect
[5] = qHTS of pediatric cancer cell lines to identify multiple opportunities for drug repurposing: Primary screen for TC32 cells (AID 1347089; active = well fitted cell-killing curve with a large enough effect; also: nearly all actives have a fitted effect of over 60% in size)
In short: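 A viability screen of TC32 cells was run over 48 h, with primary MIPE doses spanning 0.78 nM–46 µM and NPC doses 0.59 nM–46 µM. ATP luminescence (CellTiter-Glo) served as the read-out.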

Chain of Nucleoprotein (Lymphocytic choriomeningitis virus (strain Armstrong)) (P09992 whole entry, looked up): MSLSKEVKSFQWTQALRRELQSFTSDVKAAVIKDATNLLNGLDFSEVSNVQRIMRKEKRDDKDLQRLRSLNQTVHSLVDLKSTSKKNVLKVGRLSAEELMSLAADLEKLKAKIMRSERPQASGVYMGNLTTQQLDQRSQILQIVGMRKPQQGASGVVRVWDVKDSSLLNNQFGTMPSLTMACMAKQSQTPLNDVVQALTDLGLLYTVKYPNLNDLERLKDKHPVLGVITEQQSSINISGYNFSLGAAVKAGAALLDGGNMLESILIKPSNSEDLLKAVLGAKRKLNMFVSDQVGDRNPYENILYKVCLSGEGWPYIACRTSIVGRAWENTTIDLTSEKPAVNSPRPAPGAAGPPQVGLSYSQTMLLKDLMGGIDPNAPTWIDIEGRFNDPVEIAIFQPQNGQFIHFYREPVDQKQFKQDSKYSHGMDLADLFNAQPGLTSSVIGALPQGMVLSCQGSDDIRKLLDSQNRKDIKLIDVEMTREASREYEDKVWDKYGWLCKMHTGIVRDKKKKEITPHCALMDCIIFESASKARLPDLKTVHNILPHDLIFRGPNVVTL

CCCCNc1ccc(C(=O)OCCOCCOCCOCCOCCOCCOCCOCCOCCOC)cc1
Potency [1]: inactive
Potency [2]: inactive
Potency [3]: inactive
Potency [4]: inactive

CC[C@H](C)C(=O)O[C@H]1C[C@@H](C)C=C2C=C[C@H](C)[C@H](CC[C@@H]3C[C@@H](O)CC(=O)O3)[C@H]21
Potency [1]: inactive
Potency [2]: inactive
Potency [4]: inactive

C1N2CN3CN1CN(C2)C3
Potency [1]: inactive
Potency [2]: inactive
Potency [3]: inactive
Potency [4]: inactive

O=C(O)C(=O)c1cn(Cc2ccccc2)c2ccc(-c3ccc(OC(F)(F)F)cc3)cc12
Potency [1]: inactive
Potency [2]: inactive
Potency [3]: inactive
Potency [4]: inactive
Potency [5]: inactive

Cc1onc(-c2ccccc2Cl)c1C(=O)N[C@@H]1C(=O)N2[C@@H]1SC(C)(C)[C@@H]2C(=O)O
Potency [1]: inactive
Potency [2]: inactive
Potency [3]: inactive
Potency [4]: inactive

CN(C)CCC[C@@]1(c2ccc(F)cc2)OCc2cc(C#N)ccc21
Potency [1]: inactive
Potency [2]: inactive
Potency [3]: inactive
Potency [4]: inactive

CCN(C)C(=O)Oc1cccc([C@H](C)N(C)C)c1
Potency [1]: inactive
Potency [2]: inactive
Potency [3]: inactive
Potency [4]: inactive

CC(C)(C#N)c1cc(Cn2cncn2)cc(C(C)(C)C#N)c1
Potency [1]: inactive
Potency [2]: inactive
Potency [3]: inactive
Potency [4]: inactive

Cc1ccc(NC(=O)c2ccc(CN3CCN(C)CC3)cc2)cc1Nc1nccc(-c2cccnc2)n1
Potency [1]: inactive
Potency [3]: inactive

CN(C)c1cc(NC(=O)CNC(C)(C)C)c(O)c2c1C[C@@H]1C[C@H]3[C@H](N(C)C)C(=O)C(C(N)=O)=C(O)[C@@]3(O)C(=O)C1=C2O
Potency [1]: inactive
Potency [2]: inactive
Potency [3]: inactive
Potency [4]: inactive

CN1CCN(CCCN2c3ccccc3Sc3ccc(Cl)cc32)CC1
Potency [1]: inactive
Potency [2]: inactive
Potency [3]: inactive
Potency [4]: inactive

CCCCNC(=O)NS(=O)(=O)c1ccc(C)cc1
Potency [1]: inactive
Potency [2]: inactive
Potency [3]: inactive
Potency [4]: inactive

Cc1ccc(-n2nc(C(C)(C)C)cc2NC(=O)Nc2ccc(OCCN3CCOCC3)c3ccccc23)cc1
Potency [1]: inactive
Potency [4]: inactive

CO[C@@]12[C@H](COC(N)=O)C3=C(C(=O)C(C)=C(N)C3=O)N1C[C@@H]1N[C@@H]12
Potency [1]: inactive
Potency [4]: inactive

NC1[C@H]2CN(c3nc4c(cc3F)c(=O)c(C(=O)O)cn4-c3ccc(F)cc3F)C[C@@H]12 (stereo not given in full)
Potency [1]: inactive
Potency [4]: inactive

C[C@@H]1[C@@H](CC(C[C@H]2O[C@@H]3O[C@]4(C)CC[C@@H]5[C@H](C)CC[C@@H]([C@H]2C)[C@@]35OO4)C[S+](=O)([O-])c2ccc(COC(=O)N(C)C)cc2)O[C@@H]2O[C@]3(C)CC[C@H]4[C@H](C)CC[C@@H]1[C@@]24OO3 (stereo not given in full)
Potency [3]: inactive
Potency [4]: inactive

CC(=O)N(O)CCCCCNC(=O)CCC(=O)N(O)CCCCCNC(=O)CCC(=O)N(O)CCCCCN
Potency [1]: inactive
Potency [3]: inactive
Potency [4]: inactive

Nc1nc2c(ncn2COC(CO)CO)c(=O)[nH]1
Potency [1]: inactive
Potency [4]: inactive

Cc1sc2c(c1C)C(c1ccc(Cl)cc1)=N[C@@H](CC(=O)OC(C)(C)C)c1nnc(C)n1-2
Potency [2]: 2430 nM (active)
Potency [3]: 1090 nM (active)
Potency [4]: 385 nM (active)

O=C1Cc2cc(CCN3CCN(c4nsc5ccccc45)CC3)c(Cl)cc2N1
Potency [2]: inactive
Potency [3]: inactive
Potency [4]: inactive

Cc1nc(Nc2ncc(C(=O)Nc3c(C)cccc3Cl)s2)cc(N2CCN(CCO)CC2)n1
Potency [3]: inactive
Potency [4]: inactive

CCC1=C[C@@H]2CN(C1)Cc1c([nH]c3ccccc13)[C@@](C(=O)OC)(c1cc3c(cc1OC)N(C)[C@H]1[C@@](O)(C(=O)OC)[C@H](OC(C)=O)[C@]4(CC)C=CCN5CC[C@]31[C@@H]54)C2
Potency [2]: inactive
Potency [3]: inactive
Potency [4]: inactive

CCOC(=O)C1(c2ccccc2)CCN(CCC(C#N)(c2ccccc2)c2ccccc2)CC1
Potency [2]: inactive

Nc1nc(=S)c2[nH]cnc2[nH]1
Potency [2]: 17200 nM (active)

CC12CC3CC(C)(C1)CC(N)(C3)C2
Potency [1]: inactive
Potency [3]: inactive
Potency [4]: inactive

NC12CC3CC(CC(C3)C1)C2
Potency [1]: inactive
Potency [3]: inactive
Potency [4]: inactive

COc1cc(Nc2c(C#N)cnc3cc(OCCCN4CCN(C)CC4)c(OC)cc23)c(Cl)cc1Cl
Potency [2]: 1090 nM (active)
Potency [4]: inactive
